In PubChem BioAssay AID1159580 (chemical genetic matrix, 2015):
Values joined by “and” are separate entries in the source; they are usually repeats but may differ in a detail not shown here. Equal entries are not always repeated. The whole screen tested about 5,500 compounds, of which about 2,000 (36%) were called active. About 18% were inconclusive and are not listed. Rule as the data show it: active = normalized growth mostly below about 0.91 (no sharp cut-off); inconclusive = no clear call, values can overlap the other calls; inactive = mostly above about 0.92. The list shows a part of the results.

Experiment: chemical genetic growth profiling, strain panel (AID 1159580);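 also: tested at 20 µM; growth read once vehicle control cultures reached saturation at 30 °C; 1 = growth at the plate median or of vehicle wells; lower values mean less growth of the strain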
Conditions: S. cerevisiae deletion strains, growth OD

Measured: normalized growth

Nc1ccncc1
inactive: locus YAL013W, strain DEP1, active compounds read low 1.02 and 1.01 | locus YAL021C, strain ccr4, active compounds read low 0.996 | locus YAL026C, strain drs2, active compounds read low 1 | locus YAL030W, strain snc1, active compounds read low 0.997 | locus YAL040C, strain CLN3, active compounds read low 0.997 | locus YBL061C, strain skt5, active compounds read low 0.99 | locus YBR009C, strain hhf1, active compounds read low 1 | locus YBR021W, strain FUR4, active compounds read low 1.02 | locus YBR023C, strain chs3, active compounds read low 0.993 | locus YBR171W, strain sec66, active compounds read low 0.979 | locus YBR229C, strain ROT2, active compounds read low 0.985 | locus YBR231C, strain swc5, active compounds read low 0.994 | locus YBR279W, strain paf1, active compounds read low 0.998 | locus YCL011C, strain gbp2, active compounds read low 0.995 | locus YCL016C, strain dcc1, active compounds read low 1 | locus YCL029C, strain bik1, active compounds read low 0.973 | locus YCL061C, strain MRC1 (second series), active compounds read low 1 | locus YCL061C, strain MRC1, active compounds read low 0.99 | locus YCL069W, strain vba3, active compounds read low 0.998 | locus YCR088W, strain abp1, active compounds read low 0.981 | locus YDL005C, strain med2, active compounds read low 0.991 | locus YDL035C, strain GPR1, active compounds read low 1.03 | locus YDL040C, strain nat1, active compounds read low 0.989 | locus YDL074C, strain BRE1, active compounds read low 1.05 | locus YDL101C, strain DUN1, active compounds read low 1.01 | locus YDL134C, strain PPH21, active compounds read low 1.02 | locus YDL185W, strain tfp1, active compounds read low 0.981 | locus YDL192W, strain arf1, active compounds read low 0.98 | locus YDR001C, strain nth1, active compounds read low 0.991 | locus YDR069C, strain doa4, active compounds read low 1 | locus YDR101C, strain arx1, active compounds read low 0.972 | locus YDR137W, strain rgp1, active compounds read low 1 | locus YDR150W, strain NUM1, active compounds read low 1.02 | locus YDR159W, strain sac3, active compounds read low 1 | locus YDR162C, strain NBP2, active compounds read low 1.01 | locus YDR195W, strain ref2 1.01 | locus YDR297W, strain sur2, active compounds read low 1 | locus YDR318W, strain mcm21, active compounds read low 0.955 | locus YDR334W, strain swr1, active compounds read low 0.997 | locus YDR335W, strain msn5, active compounds read low 0.997 | locus YDR363W, strain ESC2, active compounds read low 1.01 | locus YDR388W, active compounds read low 0.965 | locus YDR392W, strain spt3, active compounds read low 0.994 | locus YDR502C, strain sam2, active compounds read low 0.968 | locus YEL003W, strain gim4, active compounds read low 1 | locus YEL037C, strain rad23, active compounds read low 0.989 | locus YEL061C, strain CIN8 (second series), active compounds read low 0.994 | locus YEL061C, strain CIN8, active compounds read low 1.01 | locus YER002W, strain NOP16, active compounds read low 1.01 | locus YER015W, strain faa2, active compounds read low 0.995 | locus YER016W, strain bim1, active compounds read low 0.995 | locus YER110C, active compounds read low 0.973 | locus YER111C, strain swi4, active compounds read low 0.987 | locus YER155C, strain BEM2 (second series), active compounds read low 0.947 | locus YER155C, strain BEM2, active compounds read low 1.01 | locus YER167W, strain BCK2, active compounds read low 1.02 | locus YFR010W, strain ubp6, active compounds read low 0.996 | locus YGL078C, strain dbp3, active compounds read low 0.982 | locus YGL086W, strain mad1, active compounds read low 0.975 | locus YGL167C, strain pmr1, active compounds read low 0.992 | locus YGL173C, strain kem1, active compounds read low 0.99 | locus YGL227W, strain vid30, active compounds read low 0.98 | locus YGL240W, strain doc1, active compounds read low 1 | locus YGL248W, strain PDE1, active compounds read low 1.02 | locus YGL253W, strain hxk2, active compounds read low 1 | locus YGR078C, strain PAC10, active compounds read low 1.02 and 1.01 | locus YGR135W, strain pre9, active compounds read low 0.971 | locus YGR229C, strain SMI1, active compounds read low 1.01 and 1 | locus YGR252W, strain gcn5, active compounds read low 0.92 | locus YHR013C, strain ard1, active compounds read low 0.999 | locus YHR027C, strain rpn1, active compounds read low 0.998 | locus YHR030C, strain SLT2, active compounds read low 1.01 and 0.98 | locus YHR079C, strain IRE1 (second series), active compounds read low 0.965 | locus YHR079C, strain IRE1, active compounds read low 0.961 | locus YHR094C, strain hxt1, active compounds read low 0.974 | locus YHR129C, strain ARP1, active compounds read low 1.01 | locus YHR142W, strain chs7, active compounds read low 0.993 | locus YHR200W, strain rpn10, active compounds read low 0.96 | locus YIL066C, strain RNR3, active compounds read low 1.03 | locus YIL073C, strain SPO22, active compounds read low 0.993 | locus YIL125W, strain kgd1, active compounds read low 0.991 | locus YIR030C, strain dcg1, active compounds read low 0.975 | locus YJL092W, strain hpr5, active compounds read low 0.99 | locus YJL095W, strain BCK1 (second series), active compounds read low 0.991 | locus YJL095W, strain BCK1, active compounds read low 0.978 and 0.981 | locus YJL115W, strain asf1, active compounds read low 0.984 | locus YJL129C, strain trk1, active compounds read low 0.988 | locus YJL134W, strain LCB3, active compounds read low 1.01 | locus YJL154C, strain vps35, active compounds read low 0.992 | locus YJL164C, strain tpk1, active compounds read low 1.01 | locus YJL166W, strain qcr8, active compounds read low 0.989 | locus YJL168C, strain set2, active compounds read low 0.963 | locus YJL187C, strain SWE1 (second series), active compounds read low 1.03 | locus YJL187C, strain SWE1, active compounds read low 1 | locus YJR043C, strain POL32, active compounds read low 1 | locus YJR066W, strain TOR1, active compounds read low 0.917
